From paper PMC10812921, “Transcriptional Coactivator BOB1 (OBF1, OCA-B) Modulates the Specificity of DNA Recognition by the POU-Domain Factors OCT1 and OCT2 in a Monomeric Configuration”

Experiments:
[1] = biological target: POU1 (OCT1 POU domain) (human, UniProt P14859 260-458); assay: EMSA-SELEX-seq; no BOB1; 20 mM Tris-HCl pH 7.6, 140 mM NaCl, 10% glycerol, 0.5 mM EDTA, 0.05% Triton X-100, 0.1 mg/mL BSA, 0.1 mg/mL poly(dI-dC), 5 mM DTT, room temperature, 20 min; high values mean tight binding; conditions: protein: recombinant; dsDNA, one strand shown
How it was run: (§1)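 Binding preference means the percentage of sequenced 8-mers matching a motif pattern. Tagged POU-domain proteins (30 ng), expressed in E. coli BL21, purified under denaturing conditions and renatured, were mixed with 300 ng of a PCR-amplified double-stranded random 35-nt library, with or without 28 ng coactivator protein, for 20 min at RT in 20 μL Tris–HCl pH 7.6 binding buffer. Selection was repeated over four rounds of excising complex bands from native 6% PAGE, eluting and PCR amplification, followed by Illumina sequencing.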

[2] = biological target: T1, POU2 (OCT2 POU domain) (human, UniProt P09086 175-386); assay: as above; conditions: protein: recombinant; dsDNA, one strand shown
T1 sequence: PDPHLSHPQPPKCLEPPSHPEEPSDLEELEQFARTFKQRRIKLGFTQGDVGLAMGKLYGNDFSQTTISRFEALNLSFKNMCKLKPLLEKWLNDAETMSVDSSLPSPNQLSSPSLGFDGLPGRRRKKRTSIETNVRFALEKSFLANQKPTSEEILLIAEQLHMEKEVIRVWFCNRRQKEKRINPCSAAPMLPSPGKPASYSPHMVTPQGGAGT
How it was run: as §1

[3] = biological target: POU1 (OCT1 POU domain);BOB1 (OBF1, OCA-B) (human;human, UniProt P14859;Q16633 260-458;1-256, |); assay: EMSA-SELEX-seq; with BOB1 (ternary complex band); 20 mM Tris-HCl pH 7.6, 140 mM NaCl, 10% glycerol, 0.5 mM EDTA, 0.05% Triton X-100, 0.1 mg/mL BSA, 0.1 mg/mL poly(dI-dC), 5 mM DTT, room temperature, 20 min; high values mean tight binding; conditions: protein: recombinant;recombinant; copies: 1;1; dsDNA, one strand shown
How it was run: as §1

[4] = biological target: T2, POU2 (OCT2 POU domain);BOB1 (OBF1, OCA-B) (human;human, UniProt P09086;Q16633 175-386;1-256, |); assay: as above; conditions: protein: recombinant;recombinant; copies: 1;1; dsDNA, one strand shown
T2 sequence 1: T1 sequence
T2 sequence 2: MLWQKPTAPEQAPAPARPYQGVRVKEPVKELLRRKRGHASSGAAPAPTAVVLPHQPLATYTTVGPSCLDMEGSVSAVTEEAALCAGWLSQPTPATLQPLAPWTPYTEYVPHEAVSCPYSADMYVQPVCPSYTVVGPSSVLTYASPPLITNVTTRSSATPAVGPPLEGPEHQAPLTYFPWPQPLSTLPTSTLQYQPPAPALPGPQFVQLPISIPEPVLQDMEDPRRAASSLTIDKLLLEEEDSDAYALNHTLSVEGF
How it was run: as §1

Sequence of POU1 (OCT1 POU domain) (P14859 260-458): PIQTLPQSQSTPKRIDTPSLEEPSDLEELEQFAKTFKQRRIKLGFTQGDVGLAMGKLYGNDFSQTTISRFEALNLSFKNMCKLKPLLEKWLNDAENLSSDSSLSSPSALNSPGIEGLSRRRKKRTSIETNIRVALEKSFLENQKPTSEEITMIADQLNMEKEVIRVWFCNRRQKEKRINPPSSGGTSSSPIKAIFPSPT

Row | Sequence | binding signal [1] | binding signal [2] | binding signal [3] | binding signal [4]
1 | ATGAAAAA | 0.149 % of ANNNNAAN 8-mers | 0.123 % of ANNNNAAN 8-mers | 0.204 % of ANNNNAAN 8-mers | 0.121 % of ANNNNAAN 8-mers
2 | ATATTAAA | 0.297 % of ANNNNAAN 8-mers | 0.365 % of ANNNNAAN 8-mers | 0.131 % of ANNNNAAN 8-mers | 0.14 % of ANNNNAAN 8-mers
3 | AAGTAAAA | 0.108 % of ANNNNAAN 8-mers | 0.0967 % of ANNNNAAN 8-mers | 0.132 % of ANNNNAAN 8-mers | 0.0693 % of ANNNNAAN 8-mers
4 | AAAAGAAG | 0.0629 % of ANNNNAAN 8-mers | 0.076 % of ANNNNAAN 8-mers | 0.0679 % of ANNNNAAN 8-mers | 0.071 % of ANNNNAAN 8-mers
5 | ATACTAAT | 0.17 % of ANNNNAAN 8-mers | 0.182 % of ANNNNAAN 8-mers | 0.0745 % of ANNNNAAN 8-mers | 0.11 % of ANNNNAAN 8-mers
6 | AACGTAAA | 0.0816 % of ANNNNAAN 8-mers | 0.0639 % of ANNNNAAN 8-mers | 0.0843 % of ANNNNAAN 8-mers | 0.0578 % of ANNNNAAN 8-mers
7 | ACGTTAAG | 0.037 % of ANNNNAAN 8-mers | 0.0414 % of ANNNNAAN 8-mers | 0.039 % of ANNNNAAN 8-mers | 0.0405 % of ANNNNAAN 8-mers
8 | ATTATAAG | 0.121 % of ANNNNAAN 8-mers | 0.163 % of ANNNNAAN 8-mers | 0.0843 % of ANNNNAAN 8-mers | 0.0966 % of ANNNNAAN 8-mers
9 | ATGGTAAA | 0.182 % of ANNNNAAN 8-mers | 0.191 % of ANNNNAAN 8-mers | 0.105 % of ANNNNAAN 8-mers | 0.106 % of ANNNNAAN 8-mers
10 | AGCTGAAC | 0.0156 % of ANNNNAAN 8-mers | 0.0196 % of ANNNNAAN 8-mers | 0.0176 % of ANNNNAAN 8-mers | 0.019 % of ANNNNAAN 8-mers
11 | ATATTAAG | 0.196 % of ANNNNAAN 8-mers | 0.214 % of ANNNNAAN 8-mers | 0.0882 % of ANNNNAAN 8-mers | 0.117 % of ANNNNAAN 8-mers
12 | ACGGCAAG | 0.0206 % of ANNNNAAN 8-mers | 0.027 % of ANNNNAAN 8-mers | 0.0211 % of ANNNNAAN 8-mers | 0.0239 % of ANNNNAAN 8-mers
13 | AAGAAAAT | 0.158 % of ANNNNAAN 8-mers | 0.125 % of ANNNNAAN 8-mers | 0.226 % of ANNNNAAN 8-mers | 0.0958 % of ANNNNAAN 8-mers
14 | AGATAAAA | 0.0542 % of ANNNNAAN 8-mers | 0.057 % of ANNNNAAN 8-mers | 0.0597 % of ANNNNAAN 8-mers | 0.0462 % of ANNNNAAN 8-mers
15 | AAGCGAAC | 0.0221 % of ANNNNAAN 8-mers | 0.0178 % of ANNNNAAN 8-mers | 0.0176 % of ANNNNAAN 8-mers | 0.0231 % of ANNNNAAN 8-mers
16 | ACTACAAT | 0.0309 % of ANNNNAAN 8-mers | 0.0282 % of ANNNNAAN 8-mers | 0.0285 % of ANNNNAAN 8-mers | 0.0338 % of ANNNNAAN 8-mers
17 | ATGACAAG | 0.0404 % of ANNNNAAN 8-mers | 0.0351 % of ANNNNAAN 8-mers | 0.0336 % of ANNNNAAN 8-mers | 0.0289 % of ANNNNAAN 8-mers
18 | AATATAAT | 0.213 % of ANNNNAAN 8-mers | 0.286 % of ANNNNAAN 8-mers | 0.137 % of ANNNNAAN 8-mers | 0.133 % of ANNNNAAN 8-mers
19 | AAGGTAAA | 0.108 % of ANNNNAAN 8-mers | 0.109 % of ANNNNAAN 8-mers | 0.144 % of ANNNNAAN 8-mers | 0.0933 % of ANNNNAAN 8-mers
20 | AGATTAAC | 0.0885 % of ANNNNAAN 8-mers | 0.0863 % of ANNNNAAN 8-mers | 0.0414 % of ANNNNAAN 8-mers | 0.0495 % of ANNNNAAN 8-mers
21 | ATCCGAAC | 0.0217 % of ANNNNAAN 8-mers | 0.0219 % of ANNNNAAN 8-mers | 0.0238 % of ANNNNAAN 8-mers | 0.0198 % of ANNNNAAN 8-mers
22 | ACTCAAAA | 0.0427 % of ANNNNAAN 8-mers | 0.0339 % of ANNNNAAN 8-mers | 0.046 % of ANNNNAAN 8-mers | 0.0363 % of ANNNNAAN 8-mers
23 | AAGAGAAC | 0.0271 % of ANNNNAAN 8-mers | 0.0391 % of ANNNNAAN 8-mers | 0.0285 % of ANNNNAAN 8-mers | 0.0289 % of ANNNNAAN 8-mers
24 | AGTTTAAC | 0.04 % of ANNNNAAN 8-mers | 0.0449 % of ANNNNAAN 8-mers | 0.0375 % of ANNNNAAN 8-mers | 0.033 % of ANNNNAAN 8-mers
25 | AAGTTAAT | 0.165 % of ANNNNAAN 8-mers | 0.178 % of ANNNNAAN 8-mers | 0.102 % of ANNNNAAN 8-mers | 0.102 % of ANNNNAAN 8-mers
26 | AGTATAAG | 0.0397 % of ANNNNAAN 8-mers | 0.0587 % of ANNNNAAN 8-mers | 0.041 % of ANNNNAAN 8-mers | 0.0454 % of ANNNNAAN 8-mers
27 | AAATTAAC | 0.334 % of ANNNNAAN 8-mers | 0.33 % of ANNNNAAN 8-mers | 0.188 % of ANNNNAAN 8-mers | 0.196 % of ANNNNAAN 8-mers
28 | AACTCAAA | 0.0397 % of ANNNNAAN 8-mers | 0.0368 % of ANNNNAAN 8-mers | 0.0445 % of ANNNNAAN 8-mers | 0.0231 % of ANNNNAAN 8-mers
